Screening results: PubChem BioAssay, National Center for Advancing Translational Sciences (NCATS)
L3MBTL1 block – blocks human L3MBTL1; AlphaScreen L3MBTL1–H3K9me1 peptide binding; Q9Y468; 230,000 compounds, 0.66% hits; AID 485360; Potency, µM (highest dose often 57.1 µM), for the others: at the highest dose activity, negative = inhibition, usual class: inhibitors; also: % is scaled to controls: 0 for no effect and ±100 for the full control effect; nearly all actives have a fitted effect of over 60% in size
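AlphaScreen proximity signal between nickel-chelate acceptor and streptavidin donor beads (final 10 ug/mL) reports binding of 50 nM L3MBTL1 to 75 nM biotin-H3 K9me1 peptide; complex incubated with compounds 30 min at room temperature; cefsulodin titration as control.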
HP1b chromo inh – HP1-beta chromodomain-methylated histone interaction inhibition | Potency, µM (titrated, usually from 114 µM), for the others: at the highest dose activity change, negative = inhibition, most hits filed as inhibitors | 390,000 compounds, 0.56% hits | AlphaScreen HP1-beta / biotin-H3K9me3 peptide binding | AID 540317 | P83916; also: nearly all actives have a fitted effect of over 70% in size
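Compound inhibition of the preformed complex between 50 nM HP1-beta and 50 nM biotinylated H3K9me3 peptide was read by AlphaScreen. Buffer was PBS pH 7.4 with 0.01% Tween-20. Incubations ran 30 min at room temperature, with 10 ug/mL donor/acceptor beads.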
JMJD2A Tudor – inhibitors of human JMJD2A Tudor domain. O75164. AlphaScreen JMJD2A-Tudor / H3K4me3 peptide binding. Potency, µM (top dose mostly 114 µM), inactives show at the highest dose activity change, negative = inhibition, usual class: inhibitors. 390,000 compounds, 4.4% hits. AID 504339; also: % is scaled to controls: 0 for no effect and ±100 for the full control effect; nearly all actives have a fitted effect of over 50% in size
G9a block – G9a (human) methyltransferase inhibition. G9a H3K9 monomethylation, AlphaScreen, 2 h. Q96KQ7. 350,000 compounds, 8.8% hits. Potency, µM (titrated, usually from 102 µM), for inactives: top-dose activity, negative = inhibition, actives largely listed as inhibitors; also: % is scaled to controls: 0 for no effect and ±100 for the full control effect; nearly all actives have a fitted effect of over 75% in size
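G9a (20 nM) preincubated 15 min RT with compounds, then 500 nM biotinylated H3K9 peptide and 20 uM SAM added; 2 h RT reaction. Monomethyl-H3K9 product detected by AlphaScreen with anti-H3K9me1 antibody, streptavidin donor and anti-rabbit IgG acceptor beads.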
BAZ2B inh – BAZ2B (human) inhibition; Q9UIF8; AlphaScreen BAZ2B-H3K14Ac peptide displacement; Potency, µM (doses to about 114 µM), without a hit: at the top dose activity change, negative = inhibition, actives largely listed as inhibitors; 360,000 compounds, 4.4% hits; also: % is scaled to controls: 0 for no effect and ±100 for the full control effect; nearly all actives have a fitted effect of over 60% in size
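BAZ2B (50 nM) with biotin-H3(5-23)K14Ac peptide (50 nM) in PBS pH 7.4, 0.01% Tween-20, preformed 30 min, then compound 30 min at room temperature; top concentration 110uM. AlphaScreen streptavidin donor/nickel chelate acceptor beads (10 ug/mL final), 20 min dark, signal read.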
* = called active by the depositor; ? = inconclusive; nt = no result given; [ ] = another dose, or the depositor's remark. Sampled rows, rich in hits. Any-hit rate of the full collection: about 11%. Calls follow the shape of the dose curve; as a rule, active = well fitted inhibition curve with a large enough effect; inconclusive = small, poorly fitted or top-dose-only effect; inactive = no such curve, though single readings can be large or run the other way. Potency is read from the fitted curve at half-maximal effect.

SMILES	L3MBTL1 block	HP1b chromo inh	JMJD2A Tudor	G9a block	BAZ2B inh
O=C(CSc1nnc(-c2ccccc2Br)o1)Nc1nncs1	9%	18%	-13%	nt	19%
O=C(O)c1c(C(=O)O)c(-c2ccc(Cl)c(Cl)c2)n2c1CSC2	nt	2%	-22%	45µM*	-37%
COc1ccccc1CNC(=O)c1cc2c(=O)oc3ccc(C)cc3c2s1	nt	20%	-22%	2%[59 µM]	-8%
COc1ccc(S(=O)(=O)NCc2ccccn2)cc1Br	11%	40%	-19%	nt	11%
COC(=O)c1sc(=S)n(-c2ccccc2OC)c1N	-10%	15%	44%	35µM*	-6%
CCC(=O)Nc1sc2c(c1C#N)CCC2	nt	-1%	89µM*	17%	-14%
COc1ccc(OC)c(C(O)c2coc3ccc(O)c(CN(C)C)c23)c1 (centres undefined)	nt	22%	-20%	?	-20%
CN(C)c1ccc(C(CNS(=O)(=O)c2ccc(F)cc2)N2CCc3ccccc32)cc1 (centres undefined)	nt	?	20µM*	14µM*	10µM*
O=C(Nc1ccc(N2CCN(C(=O)c3ccc(Cl)cc3)CC2)cc1)c1ccc2c(c1)OCCO2	nt	-1%	-32%	79µM*	-10%
COc1ccc2nc(-c3cccc(F)c3)sc2c1	nt	nt	14%	nt	nt
c1ccc(-n2cnc3cc(NCc4cccs4)ccc32)cc1	-20%	-32%	56µM*	-7%[2.33 µM]	50µM*
Cc1cc(N2C(=O)C(O)=C(C(=O)c3cc4ccccc4o3)C2c2ccc(OC(C)C)cc2)no1 (centres undefined)	nt	15%	-3%	35µM*	-16%
CCOC(=O)Cc1ccc(NC(=O)N(Cc2ccc(CC)cc2)Cc2cn[nH]c2-c2ccc(OC)cc2)cc1	nt	65%	20%	2%[59 µM]	0%
CCCN1CCN(CCCNC(=O)c2ccc3c(c2)sc2nc(-c4ccc(OC)cc4)cn23)CC1	nt	43%	-2%	-2%[59 µM]	3%
COc1ccc(N2C(=O)CC(Sc3n[nH]c(-c4ccccc4)n3)C2=O)cc1 (centres undefined)	51%	?	5µM*	nt	-12%
CCOc1nc(C#N)nc(N2CCOCC2)n1	nt	15%[57 µM]	10%[57.1 µM]	nt	nt
COc1ccc(OC)c(-n2c(-c3cnccn3)n[nH]c2=S)c1	nt	26%	-15%	10µM*	?
[O-]c1c[n+](-c2ccccc2)no1	nt	57%	-18%	5µM*	-2%
CC(=O)c1cccc(S(=O)(=O)NCCC(=O)Nc2ccc(S(N)(=O)=O)cc2)c1	nt	35%	9%	50µM*	19%
Cc1ccc(-c2cc(C(=O)Nc3ccccc3C)c3ccccc3n2)o1	?	-23%	79µM*	1.8µM*	-4%
O=c1c(-c2cccc([N+](=O)[O-])c2)[n+]([O-])c2ccccc2n1O	nt	-1%	56µM*	?	?
COc1ccc(-c2nc3sc(CCNC(=O)C(=O)Nc4ccc(C)c(F)c4)c(C)n3n2)cc1	nt	18%	-19%	4%[59 µM]	-17%
COC(=O)CCCC1=CC2=C(c3ccccc3)C(=O)C(C)(OC(=O)C3CCCC3)C(=O)C2=CN1Cc1ccc(OC)cc1 (centres undefined)	nt	?	50µM*	?	?
O=C(c1ccccc1)N1CCN(c2ccc(NCc3ccc4c(c3)OCO4)cc2)CC1	?	45µM*	50µM*	5µM*	35µM*
CSc1nsc(SCC(=O)NCc2ccc(C)cc2)n1	3%	5%	-18%	-12%	11%
SMILES	L3MBTL1 block	HP1b chromo inh	JMJD2A Tudor	G9a block	BAZ2B inh
CN(C)CCN(C(=O)c1ccccc1Cl)c1nc2c(Cl)cccc2s1	-3%	?	25µM*	10µM*	-65%
Cc1cccc(CCn2c(=O)c3ccccc3n(Cc3cccc(F)c3)c2=O)c1	nt	62%	36%	62%[59 µM]	35%
COc1ccc(/C=C/C(=O)NCCCN2CCCCCC2)cc1	nt	13%	?	50µM*	-26%
COCCCNCCOc1ccccc1-c1ccccc1	?	-35%	25µM*	7.9µM*	-32%
CCCOc1ccccc1/C=C1/C(=O)ON=C1C	nt	28%	0%	-22%	-35%
COc1ccc(OC)c(-n2c(C)ccc2-c2ccc(S(C)(=O)=O)cc2)c1	nt	-11%	?	?	45µM*
O=c1c2cccnc2[nH]c(=S)n1CCCN1CCN(c2ccccc2F)CC1	5%	32%	-16%	25%[2.33 µM]	5%
O=C(/C=C/c1ccccc1[N+](=O)[O-])c1ccccc1Br	-5%[11.4 µM]	?	56µM*	40µM*	32µM*
O=C(Cc1ccccc1)NC1CCN(Cc2ccccc2)CC1	7%	46%	-9%	?	-15%
CSc1ccccc1C(=O)NCCOc1cccc(C)c1	6%	71%	-3%	45µM*	-15%
CCc1ccccc1N(C)C(=O)Cn1cnc2sc(C)c(S(=O)(=O)N3CCN(c4ncccn4)CC3)c2c1=O	nt	12%	-27%	-2%[59 µM]	-1%
CC(C)C(NC(=O)c1ccccc1)C(=O)NCCc1ccccc1 (centres undefined)	2%	42%	2%	3%	-4%
CCCCn1c(C(C)NC(=O)c2ccccc2)nc2ccccc21 (centres undefined)	nt	22%	-11%	-29%[59 µM]	-5%
Cn1ncc(Br)c1C(=O)N1CCCCCC1	nt	13%	-2%	32µM*	4%
COc1ccc(Cl)cc1S(=O)(=O)Nc1ccc2[nH]c(=O)[nH]c2c1	nt	10%	-15%	?	-17%
Cc1ccc(C(C2=C(O)CC(C)(C)CC2=O)C2C(=O)CC(C)(C)CC2=O)s1 (centres undefined)	2%	32%	-15%	?	-21%
CC(C)n1c(-c2ccc(N(C)C)cc2)nc2ccccc21	-19%	?	56µM*	40µM*	40µM*
